# Laboratory results from the supplement of paper PMC3334620.
# Over roughly 33,000 sequences, “E-score (-0.5 to 0.5)” has its median near -0.016; the highest 2% begin near 0.3. For the sample, the highest values were picked, then their nearest neighbours and some sequences at random.
# Biological target: T1, Yer184c (UniProt P39961)
# T1 sequence: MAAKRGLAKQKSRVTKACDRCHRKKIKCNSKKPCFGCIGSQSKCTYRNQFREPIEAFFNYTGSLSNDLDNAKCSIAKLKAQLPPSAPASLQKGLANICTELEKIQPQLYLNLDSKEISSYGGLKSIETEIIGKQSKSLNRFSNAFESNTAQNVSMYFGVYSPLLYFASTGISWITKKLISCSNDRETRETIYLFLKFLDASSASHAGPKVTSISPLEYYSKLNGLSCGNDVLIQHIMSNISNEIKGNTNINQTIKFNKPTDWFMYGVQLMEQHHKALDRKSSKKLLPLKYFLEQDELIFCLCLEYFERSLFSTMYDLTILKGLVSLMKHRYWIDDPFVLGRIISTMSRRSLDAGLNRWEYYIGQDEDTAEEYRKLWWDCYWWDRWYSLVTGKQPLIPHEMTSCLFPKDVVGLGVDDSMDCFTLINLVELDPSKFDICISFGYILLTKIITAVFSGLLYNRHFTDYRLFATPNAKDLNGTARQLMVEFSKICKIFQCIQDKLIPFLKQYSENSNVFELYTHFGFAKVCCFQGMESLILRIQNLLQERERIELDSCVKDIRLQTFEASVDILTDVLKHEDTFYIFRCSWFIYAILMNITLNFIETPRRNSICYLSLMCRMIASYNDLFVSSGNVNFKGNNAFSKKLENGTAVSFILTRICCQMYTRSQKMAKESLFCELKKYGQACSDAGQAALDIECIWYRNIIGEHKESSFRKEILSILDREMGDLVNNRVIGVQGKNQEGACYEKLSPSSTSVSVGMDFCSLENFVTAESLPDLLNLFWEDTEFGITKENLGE
# Assay: PBM E-score (8-mer binding enrichment) (E-score (-0.5 to 0.5)); higher = stronger / more preferred TF binding
# Settings: protein concentration: 100 nM; construct: GST-full length
# Method: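 Universal 'all 10-mer' protein binding microarrays (Agilent AMADID 015681) probed with GST-tagged S. cerevisiae TFs (full-length or DBD) made by in vitro transcription/translation (PURExpress), about 100-200 nM. Bound TF was detected with fluorescent anti-GST. Each ungapped 8-mer (which stands for itself and its reverse complement) is scored by the PBM enrichment score (E-score), a modified Wilcoxon-Mann-Whitney statistic from -0.5 to +0.5, computed with the Universal PBM Analysis Suite. Scale: above 0.35 generally sequence-specific binding.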
row,Sequence,PBM E-score
1,CTTTACCC,0.00954
2,ATAAAAAA,0.289
3,ACTAACTC,-0.00452
4,AAGTATTC,0.0574
5,GCCTGTGA,-0.282
6,GGTGCCAC,-0.119
7,AGGGGCAT,-0.358
8,TGGCGAAA,0.0101
9,GGTCCGGA,0.376
10,CGATAAAA,0.333
11,ATTCGGCA,0.318
12,AGAGTGAG,-0.128
13,CCATACCA,-0.145
14,CTGCCGGC,0.369
15,CGAGACGA,-0.0371
16,CAGAAGGA,-0.224
17,GACGCATA,0.0516
18,TCTGCGAA,-0.186
19,GATCTGGA,-0.0474
20,AAGATACC,0.187
21,CGCCGAAG,0.328
22,CCGACTAG,-0.036
23,CAATGGAG,-0.164
24,ATAGATAT,0.161
25,CCTACCAA,0.0704

row,Sequence,PBM E-score
1,TATCTGAA,0.108
2,CGGATAAA,0.417
3,CACAATCA,0.00768
4,AATTAAAA,0.202
5,AAGGCCGT,0.156
6,CAAAGATC,0.154
7,ACAAAACT,0.144
8,GAATGCTC,-0.157
9,AACGATGT,0.13
10,GCGCGGCC,0.177
11,AATACCGA,0.165
12,GTGCACAC,-0.194
13,ACGCCCGA,0.056
14,CTCCGGAG,0.416
15,CGGACCAA,0.343
16,AAATTCCC,-0.0964
17,GCCGAAGA,0.315
18,CGGCACTC,0.124
19,CTCTAACA,0.0218
20,AAACCCGG,0.337
21,CGCCGGGA,0.312
22,CTTCAAGA,0.171
23,CCTGAGTC,-0.0246
24,GCAGGGCA,-0.0295
25,CCCACGAA,-0.0234

row,Sequence,PBM E-score
1,CGCCCGGC,0.213
2,GGCCAACA,-0.0401
3,AATAATAC,0.232
4,TTCGGCAA,0.336
5,ACGGCCGA,0.355
6,ATGTAGAA,-0.0706
7,CACCTCAG,-0.236
8,CGGCCGCA,0.277
9,CGATACCA,-0.0309
10,GCGCCGAC,0.206
11,AATGCCTG,-0.123
12,CGAACCGC,0.189
13,ATGGACAT,0.0596
14,GGCCGGAA,0.338
15,ACCCGGGC,0.233
16,GATCTAGC,-0.195
17,CCAAAGCC,-0.0564
18,CGGACCAC,0.244
19,ATAACAAT,0.115
20,TCGGTAGA,0.307
21,GGCCGGAC,0.294
22,ATCGGAAG,0.211
23,GTTGCCCA,-0.0158
24,ATTCGGTA,0.329
25,GTTAGACA,0.222

row,Sequence,PBM E-score
1,CCTAAAGG,-0.122
2,GCGAAATA,0.206
3,GCGGAAAA,0.216
4,GGGAAGCA,-0.128
5,CCGGAGTC,0.235
6,CAACGGAG,0.0267
7,AAGCCGTC,0.187
8,AGTCCGAT,0.19
9,ACCACACG,-0.164
10,GAACAATA,0.313
11,ATTTCTTC,0.315
12,TCTATAGA,-0.137
13,GTATACAA,0.125
14,CCGGATAC,0.257
15,GAAGAGTA,0.113
16,GGAAAAAC,0.124
17,CGCCTAAC,-0.0428
18,CAACCGGG,0.14
19,CCAGATCA,0.135
20,AAAAATGC,0.143
21,ATCTCGGG,0.219
22,CGGCCGTC,0.278
23,TACGCTAA,0.0349
24,TTACGCAA,0.0884
25,TGCCGGCA,0.431

row,Sequence,PBM E-score
1,ATGGTACG,0.0122
2,AACAATAA,0.255
3,ACGGAAGC,0.274
4,CAGCCGCC,0.0636
5,CATCGGAC,0.174
6,ACCCGGAC,0.055
7,TAATCGGA,0.248
8,GCCGGAGC,0.238
9,ATAAATTA,0.316
10,CGGTAAAC,0.216
11,AAGGCCGG,0.318
12,CGGCTTCC,0.198
13,CGGATCAG,0.224
14,AGTTGACA,0.0221
15,ATCCGGCA,0.296
16,ACCTGCTA,-0.00094
17,ATATCTTG,0.0464
18,AGCGGCCA,-0.161
19,AGGATGAA,-0.0513
20,TGCAAACA,-0.168
21,TGTTTTAA,0.327
22,CGAGGTTC,0.116
23,CTCGGATA,0.305
24,TCCTTACA,-0.0191
25,AAAATTAC,0.127

row,Sequence,PBM E-score
1,AATTGACA,0.0558
2,CGACGCCG,0.239
3,CCGCGGTA,0.345
4,TCGTACCA,0.099
5,AATTCCAT,0.0965
6,CTTGGTGA,-0.0525
7,CGGCTAAA,0.327
8,CCGGACAC,0.286
9,TAGCCGCA,-0.0301
10,CGGAGACC,0.0297
11,GCTACTTA,-0.201
12,ATTTCCCC,-0.166
13,AATTATCG,0.305
14,ATGACGGA,0.198
15,AACCGGCA,0.238
16,CCGGACCG,0.353
17,GTTTAATA,0.155
18,CCGGGCCG,0.429
19,TCAGCAAA,0.158
20,ACCGCTCG,-0.135
21,GCGCTTTA,0.0325
22,ATATTGGC,-0.0624
23,AGTACTGC,-0.177
24,ACGGTCCG,0.161
25,CCAGGGTA,-0.174

row,Sequence,PBM E-score
1,AAGATTAT,0.106
2,TAATCTGA,-0.00734
3,ATCGGAAA,0.344
4,TGATAAAA,0.178
5,ATATAAAT,0.305
6,AGCCCGGA,0.314
7,ACAAGGTC,-0.234
8,AAAGGCAT,0.141
9,GGAACCGA,0.248
10,ACGAGCCG,0.22
11,ACCTTCAT,-0.00129
12,ACAGTAGT,-0.0892
13,AACCAAAA,0.0925
14,ATTGCCGA,0.311
15,TCATCGCA,-0.0385
16,ATAATTAT,0.386
17,ACGGATTG,0.161
18,TCATCCGA,0.34
19,ATGCTCTC,-0.0198
20,CGCTTTTC,-0.0353
21,ACCGAAAC,0.264
22,AGAGGTTA,-0.0189
23,ATATTCCA,0.16
24,CAAGCCTC,-0.237
25,AAGAAATA,0.163

row,Sequence,PBM E-score
1,ACTTTCTA,-0.0235
2,ACTCTGCG,0.013
3,CCATCTTC,0.173
4,GAAGGGAA,-0.203
5,TCCACGGA,0.304
6,CGCGCCGA,0.256
7,ACGAAATA,0.11
8,CCCCAATA,-0.244
9,ATTGCGGC,0.0068
10,AATGGCCC,-0.247
11,AGCGGTGC,-0.168
12,CCACGGAC,-0.00729
13,GCTTTTCC,0.109
14,ATACTCCC,0.059
15,TGCCGGAA,0.421
16,CAAGCAGC,-0.149
17,CAACTGAC,-0.106
18,ACGTTAGT,-0.0893
19,CGCCGGAG,0.222
20,AACCCGGG,0.325
21,GAACCGGA,0.349
22,GGTAGGTA,-0.127
23,AGATCCGG,0.263
24,GATAAAAA,0.29
25,TAGGTGAA,0.0169

row,Sequence,PBM E-score
1,ACGAATAG,-0.0621
2,AATATGCA,-0.0575
3,GGAGTTGA,0.0129
4,GAGCCGCC,0.0613
5,AGTCCCAT,-0.173
6,CGCTATGA,-0.0231
7,ACCGGATG,0.307
8,TACCGGAA,0.409
9,AATATATA,0.267
10,ATCGGCCC,0.113
11,AGGACAAC,0.0373
12,TCGGCTAA,0.313
13,CTCCGGTA,0.218
14,CCTATCGA,-0.107
15,CGCTGCAA,0.0112
16,ACGGAACA,0.303
17,CGGCTTCA,0.345
18,ACAGGCCC,-0.349
19,ATAAGATC,-0.0275
